Screening results as filed in PubChem BioAssay.
BRCA1 expr up: qHTS Assay to Identify Small Molecule Activators of BRCA1 Expression; Potency, µM (series often up to 46.1 µM), usual class: activators; AID 624202, 2012; 380,000 tested, 1.1% active; MCF7-BRCA1-FFLuc reporter, luminescence, 48 h; response scale: scaled: vehicle 0%, 10 µM genistein 100%; note: nearly all actives have a fitted effect of over 80% in size
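Reporter cells (MCF7, BRCA1 promoter-firefly luciferase) received library compounds across a concentration series for 48 h. End-point luminescence was measured and concentration-effect curves derived after normalization.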
TCR activator: Activators of T cell receptors: qHTS campaign. primary human leukocytes, anti-CD3, IL-2 HTRF, 48 h. Potency, µM (series often up to 9.22 µM), hits mostly activators. 330,000 tested, under 10 active. AID 504894, 2011
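Primary human leukocytes receive a-CD3 beads and test compound and are incubated 48 hr. Secreted IL-2 is then assayed by HTRF, measuring 665nm acceptor emission after 320nm excitation of the europium donor.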
PINK1 modulator: A Quantitative High throughput Screen to Identify Chemical Modulators of PINK1 Expression; PINK1 immunofluorescence, high-content cytometry, 24 h; Potency, µM (doses to about 76.6 µM), actives largely listed as activators; 410,000 tested, 0.2% active; active = well fitted activation curve with a large enough effect; inconclusive = small, poorly fitted or top-dose-only effect; cell line not stated here; note: nearly all actives have a fitted effect of over 65% in size
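Stable cell line, 250 cells/well, 12 h attachment; compounds pinned at 5 concentrations, 24 h; CCCP control. Fixed with nuclear dye, primary antibodies 12 h at 10 degrees C, secondary plus cell stain; laser-scanning cytometer read.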
Akt phos inh: HTS Assay for Inhibitors of Akt Phophorylation: Primary Screen | Neuro2A IGF-stimulated pAkt S473 HTRF, 20 min; stronger effect = lower value | activity change, % for hits at 50 µM | 360,000 tested, 0.32% active | AID 651550, 2012; in the data active = activity change below about -80%; inconclusive = mostly about -51% to -80%
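Single-point screen (50 µM final compound) in Neuro2A cells stimulated 20 min with 6 nM IGF at 37 deg C. After lysis, Ser473-phosphorylated Akt read by HTRF (ex 330 nm, em 615/665 nm) as the 665/615 ratio.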
Hits are given with their value; 0 = inactive; ? = inconclusive; - = no result given. Rows were chosen to be rich in hits. Some 1.5% of all compounds tested hit in one or more screens of this group. Unless noted, calls come from the whole dose curve; as a rule, active = well fitted curve in the direction sought with a large enough effect; inconclusive = small, poorly fitted or top-dose-only effect, or another doubt; inactive = no such curve, though single readings can be large; an effect the other way counts as inactive or inconclusive.

SMILES	BRCA1 expr up	TCR activator	PINK1 modulator	Akt phos inh
CCC1C(=O)NCCN1Cc1ccc2c(c1)CN(Cc1ccc(OC)cc1OC)CCO2 (centres undefined)	-	-	0	-
COc1cccc(NC(=O)Nc2ccc(Br)cn2)c1	11.2µM	0	0	0
Cc1ccc(CSc2nnc(-c3ccco3)o2)cc1	5.01µM	0	0	0
CCSc1nn(CC(=O)Nc2ccc(C(=O)OC)cc2)c(N)c1S(=O)(=O)c1ccc(C)cc1	0	-	0	-
CN(C(=O)c1ccno1)c1nnc(-c2ccccn2)s1	0	0	0	0
CCOc1ccc(C(=O)Cc2ccccc2)cc1	?	0	0	0
CCOc1ccc(N2C(=O)CCC2=O)cc1	0	0	0	0
O=C(CCSc1ccccc1)NC1CCCCCC1	7.1µM	0	0	0
N#C/C(=N\Nc1cccc(C(F)(F)F)c1)C(=O)c1ccsc1	0	0	11µM	0
CCN(CC)c1ccc(N)cc1	0	0	14µM	0
CN(C)/C=C1\Oc2ccc3ccccc3c2C1=O	7.1µM	0	0	0
Cc1ccc(CNC(=O)COC(=O)c2ccccc2OCC(=O)Nc2ccc(Br)cc2)cc1	0	-	0	-
COc1cccc(CNC(=O)c2c(OC)cc(=O)n3c2CCN(C(=O)c2ccoc2C)CC3)c1	-	-	0	-
Cc1ccccc1-c1nnc(SCc2ccccc2)o1	10µM	0	0	0
CC1CCN(C(=O)CSc2nnc3c(n2)[nH]c2ccc(F)cc23)CC1	0	0	0	0
CCSc1nc2ccccc2n1CCOc1ccccc1	14µM	0	0	0
COc1ccc(C(C(=O)NC2CCCC2)N(C(=O)c2ccco2)c2ccc3c(c2)OCO3)cc1OC (centres undefined)	0	0	0	-108.6%
CCN(CC)c1cc(C)c(/C=C/c2ccnc3ccccc23)cc1C	0	-	0	-
Cc1cc(C)n(-c2ccc(C(=O)Nc3sccc3C(N)=O)cc2)n1	1µM	0	0	0
Cc1ccc(NC(=O)c2ccc3nsnc3c2)c(Cl)c1	1µM	0	0	0
Cc1ccccc1C(=O)N1CCc2c(cnc(C)c2CNC(=O)c2ccc3c(c2)OCO3)C1	-	-	0	-
Cc1ccc(CSCc2nc3ccccc3[nH]2)cc1	0	0	0	0
O=S(=O)(c1ccc(Cl)s1)N1CCN(C/C=C/c2ccccc2)CC1	0	0	0	0
COc1ccc(OC(=O)c2c(C)nn(-c3ccccc3)c2C)cc1	?	0	0	0
O=C(Nc1ccc(OCC(F)(F)C(F)F)c(C(F)(F)F)c1)c1ccccc1O	0	0	15.8µM	0
SMILES	BRCA1 expr up	TCR activator	PINK1 modulator	Akt phos inh
COCCCn1c(=O)/c(=C\c2ccc(OC(F)F)c(OC)c2)s/c1=C(/C#N)C(N)=O	0	0	0	0
CCN(C(=O)CCS(=O)(=O)c1ccc(Br)cc1)c1ccc2c(c1)OCO2	0	0	0	-108.5%
Cc1ccccc1C1(CC(=O)N2CCCC(C)C2)CC(=O)N(Cc2cccnc2)C1=O (centres undefined)	-	-	0	-
COc1ccc(-n2c(-c3ccc(Cl)cc3)c[n+]3c2CCc2ccccc2-3)cc1	0	0	32µM	0
O=C(CN1C(=O)CNC1=O)Nc1cccc(C(F)(F)F)c1	0	0	0	-101%
COc1ccc(CN2C[C@H](Sc3nc4ccccc4[nH]3)C[C@H]2C(=O)N(C)C)c2ccccc12	-	-	0	-
CN(C)C(=O)CSc1nnc2sc3ccccc3n12	0	0	0	0
COc1ccccc1N1CCN(c2nc3ccccc3nc2C(C#N)C(=O)OC(C)C)CC1 (centres undefined)	0	0	0	-97.2%
CSc1ncc(-c2ccc(Cl)cc2)[nH]1	10µM	0	0	0
COc1ccc2nc(NC(=O)c3ccoc3C)sc2c1	?	-	0	-110%
O=C(Nc1ccc2c(c1)OCO2)OCc1ccccc1	2.2µM	0	0	0
CC(=Nc1ccc(O)cc1)c1sc2ccccc2c1O	0	0	0	0
COc1cc2nc(N3CCCN(C)CC3)nc(N3CCN(C)CC3)c2cc1OC	0	-	0	-
Cc1ccc(/C=N/NC(=O)c2ccccn2)o1	11µM	0	0	0
COc1cc(/C=C/CN2CCOc3ccc(C(O)c4cccnc4)cc3C2)ccc1O (centres undefined)	-	-	0	-
COc1ccc(OC)c(NS(=O)(=O)c2ccc(N3CCCC3=O)cc2)c1	0	0	0	-115%
O=C(Nc1ccc2c(c1)OCCO2)c1c(F)cccc1F	2.5µM	-	0	0
O=C(CCc1ccccc1)Nc1ccc2c(c1)OCO2	0	0	0	0
Cc1cnc(SCc2ccccn2)nc1C1CCCN(C(=O)c2ccc3c(c2)OCCO3)C1 (centres undefined)	-	-	0	-
Cc1c(C(=O)NCc2ccco2)cnn1-c1ncc2c(n1)-c1ccccc1CC2	-	-	0	-
Cc1ccc(/C(C#N)=C\c2ccc(N3CCOCC3)o2)cc1	0	0	?	0
Cc1ccc(Nc2nc(N)nc(COC(=O)C3=COCCO3)n2)cc1	4µM	0	0	0
CCOC(=O)C1CCCN(C(=O)c2cnn(-c3nccc(-c4cc(C)sc4C)n3)c2C)C1 (centres undefined)	-	-	0	-
O=C(Cc1ccccc1[N+](=O)[O-])NCc1ccccc1Cl	?	0	0	-
CC(=O)NC1=CC(=O)c2nonc2C1=O	0	-	0	-
SMILES	BRCA1 expr up	TCR activator	PINK1 modulator	Akt phos inh
CCOc1ccc2nc(NC(=O)CCC(=O)c3cccs3)sc2c1	1.8µM	0	0	0
COc1ccccc1OCc1cc(C(=O)N2CCCC(OCc3cccnc3)C2)no1 (centres undefined)	7.1µM	0	0	0
CCCc1ccc(OC(C)C(=O)Nc2sc3c(c2C(=O)OC)CCCCC3)cc1 (centres undefined)	-	-	0	-
COc1ccc2nc(NC(=S)NC(=O)c3ccco3)sc2c1	5µM	0	0	0
Cc1ccc(CN(C(=O)c2ccc([N+](=O)[O-])cc2)c2ccccn2)cc1	0	-	0	-
C/C(=N/N=C(\C)c1ccccc1O)c1ccccc1O	0	0	31.6µM	0
CC(=O)Nc1cc(C(=O)N2CCCC(C)C2)cc2ncn(CCc3ccccn3)c12 (centres undefined)	-	-	0	-
COCCn1c(=O)c(-c2cccc(C#N)c2)nc2cnc(Nc3ccccc3)nc21	-	-	25µM	-
Cc1oc(-c2ccccc2Cl)nc1CSc1nc2ncccc2[nH]1	-	-	0	-
N=c1ccn(Cc2ccc(Cl)cc2)cc1	0	0	?	0
COc1ccc(NC(=O)CSc2ncnc3c2cnn3CCc2ccccc2)cc1	0	0	0	-132.1%
Cc1nn(-c2ccccc2)c(Cl)c1/C=N/NC(=O)c1ccccc1F	11.2µM	0	0	0
O=C(Nc1ccc(N2CCCCCC2)cc1)c1ccccc1Cl	?	0	0	0
Cc1ccccc1CSc1ccc(-c2ccc3c(c2)OCO3)nn1	8.9µM	0	0	0
